# Bioassay records (PubChem)
# 3T3 cytotox – kills NIH 3T3 cells; NIH 3T3 viability, CellTiter-Glo ATP luminescence, 48-72 h; Potency, µM (highest dose often 96.7 µM), for inactives: at the top dose activity change, negative = cytotoxicity, most hits filed as inhibitors; hit rate 4.3% among 94,000; AID 1345082; further: nearly all actives have a fitted effect of over 55% in size
#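 Cytotoxicity is measured as loss of cellular ATP: NIH 3T3 cells (400/well) are exposed to compound for 48 or 72 hr at 37 °C, then CellTiter-Glo luminescence is imaged after 10 min at room temperature.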
# FLuc inh – blocks purified firefly luciferase enzyme activity. P08659. purified P. pyralis luciferase, luminescence, biochemical. Potency, µM (doses to about 115 µM), actives largely listed as inhibitors. hit rate 2.5% among 76,000. AID 1347043; further: nearly all actives have a fitted effect of over 65% in size
#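 Luminescence read by CCD imaging after purified firefly luciferase (10nM final) was added to substrate buffer holding 10uM D-luciferin and 10uM ATP, pH 7.5, pre-dosed with compound.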
# GPT2 inh – inhibitors of human GPT2 alanine aminotransferase. Recombinant GPT2, coupled pyruvate oxidase/HRP Amplex Red fluorescence. Potency, µM (titrated, usually from 57.7 µM), inactives show at the top dose activity change, negative = inhibition, hits mostly inhibitors. hit rate 0.25% among 100,000; further: nearly all actives have a fitted effect of over 60% in size
#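 Inhibition is scored from Amplex Red fluorescence generated when pyruvate oxidase and HRP act on pyruvate released by GPT2. Reactions contain 10ng/uL enzyme, 250uM a-KG and 2mM L-alanine and run 30 min at room temperature.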
# hNpr1 antagonist – blocks ANP-stimulated signaling of human Npr1 receptor. P16066. HEK293 hNpr1 GloSensor cGMP, ANP-stimulated luminescence. AID 1347048. hit rate 1.6% among 76,000. Potency, µM (doses to about 46.3 µM), for the others: at the top dose activity change, negative = inhibition, actives largely listed as inhibitors; calls by dose curve; further: nearly all actives have a fitted effect of over 60% in size
#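 HEK293 cells stably expressing human Npr1 and cGMP GloSensor pGS-40F, loaded 2 h with 2% GloSensor reagent, given compound 30 min at room temperature. Luminescence read before and 20 min after 0.1 nM hNppA.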
# HEK293 tox – cytotoxic compounds in HEK 293 cells; HEK 293 viability, ATP luminescence (CellTiter-Glo), 48-72 h; Potency, µM (highest dose often 115 µM), without a hit: at the highest dose activity change, negative = cytotoxicity, usual class: inhibitors; hit rate 6.6% among 94,000; AID 1345083; further: nearly all actives have a fitted effect of over 60% in size
#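 Cytotoxicity was scored by loss of ATP-coupled luminescence (CellTiter-Glo) in HEK 293 cells. Compound treatment ran 48 or 72 hr at 37 degree Celsius, 5% CO2, 95% humidity.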
# Active calls of the source: *; i = inactive; ? = inconclusive; · = no result given; [ ] = another dose, or the depositor's remark. Hits are enriched below; roughly 10% of the tested compounds scored in any of these assays. Unless noted, the call rests on the fitted dose curve; in most records, active means well fitted curve in the direction sought with a large enough effect; inconclusive means small, poorly fitted or top-dose-only effect, or another doubt; inactive means no such curve, though single readings can be large; an effect the other way counts as inactive or inconclusive. On the % scale 0 is the no-effect control and ±100 the full control effect; potency means the concentration at half of the fitted maximal effect.
SMILES,3T3 cytotox,FLuc inh,GPT2 inh,hNpr1 antagonist,HEK293 tox
CC(C)CN1CCC[C@H]1c1nc(-c2ccnc(N3CCOCC3)c2)no1,?,i,2.1%[88.5 µM],-6.4%[70.6 µM],89.1µM*
COc1ccc(CCC(=O)N2Cc3ccccc3OC3(CCN(C)CC3)C2)cc1,-16.8%,i,-7.6%,1.0%,?
NC(=O)c1noc(CN2CCOc3c(O)cc(-c4csc5ccccc45)cc3C2)n1,?,i,-2.4%,-15.1%,?
O=C(Nc1cccc(C(F)(F)F)c1)c1nc2c(o1)CCN(Cc1cccs1)CC2,?,8.91µM*,-10.2%[88.5 µM],?,?
COCCCNC(=O)C1CCCN(c2nccc(Nc3ccccc3OC)n2)C1 (stereo unspecified),-37.5%,·,-24.0%,·,-14.8%
N[C@@H](CC(=O)Nc1ccc(Oc2cc(F)c(F)cc2Br)cc1)C(=O)O,·,·,i,·,·
O=C1[C@@H]2C[C@@H](CN2Cc2ccccc2)Oc2ccccc2N1Cc1ccccc1,?,i,-16.3%[88.5 µM],-22.1%[70.6 µM],63.1µM*
Cn1ncc2c(C(=O)Nc3cccc(Cl)c3)cc(-c3cccc(F)c3)nc21,?,·,·,·,35.5µM*
COc1cccc(-c2cccc(C(=O)N3CCN(C(=O)Nc4ccccc4)CC3)c2)c1,?,·,3.0%,·,?
Cc1nc(CN2Cc3nc(-c4cccc(C(F)(F)F)c4)ccc3OCC2=O)cs1,79.4µM*,i,4.4%[88.5 µM],-2.0%[70.6 µM],100µM*
Fc1ccc(-c2cnc([C@@H]3COCCN3Cc3cccnc3)[nH]2)c(F)c1,?,i,?,-10.9%[70.6 µM],?
Cc1ccc(C(=O)N2CCC3(CC2)CC(CO)N(C(=O)c2ccccc2)C3)s1 (stereo unspecified),-13.8%,·,i,·,-20.5%
COc1cccc(-c2ccc(C(=O)N3CCC(NC(=O)Nc4ccccc4F)CC3)cc2)c1,?,·,i,·,15.8µM*
COc1ccc(-c2cc(N3CCCN(C(=O)C(C)c4ccccc4)CC3)n[nH]2)cc1 (stereo unspecified),?,i,?,-2.1%,79.4µM*
N#Cc1cccc(C(=O)NC2CCN(c3cc(-c4ccc(F)cc4)[nH]n3)CC2)c1,?,i,-10.6%,-22.7%,?
O=C(Cc1ccccc1Cl)NC1CCN(c2cc(-c3cccs3)[nH]n2)C1 (stereo unspecified),20µM*,i,?,-5.0%,?
CCCc1nnc(C[C@@H]2C[C@@H](C(C)C)[C@H](CN3CCN(C(C)=O)CC3)C=C2C)o1,-11.6%[174 µM],i,-1.9%[88.5 µM],-6.5%[70.6 µM],100µM*
CCOC(=O)N1CCN(C2CCCN(Cc3cc(C)ccc3-n3cccn3)C2)CC1 (stereo unspecified),-20.6%,i,-12.9%,0.8%,?
CC(C)(C)c1nnc2ccc(C(=O)NCCc3ccc(Cl)cc3)cn12,-19.9%,·,-4.7%,·,-5.6%
CCOc1cc(C(=O)N2CCC(Cc3nc(-c4ccccc4)no3)CC2)cc(OCC)c1OCC,?,i,i,3.6%,?
Cc1noc(C)c1CCC(=O)NC1CCCc2c1[nH]c1ccccc21 (stereo unspecified),?,i,i,-9.0%,?
Cc1ccc(CN2CCn3c(nn(-c4ccc([N+](=O)[O-])cc4)c3=O)C2)cc1,?,i,i,?,44.7µM*
Cc1nc(NCCc2nc3ccccc3n2C)cc(C2CC(O)C2)n1 (stereo unspecified),-8.2%,i,i,0.1%,0.8%
COc1cc(CNC(=O)[C@@H]2C[C@@H](c3ccc(F)cc3)N(Cc3ccccc3)C2)cc(OC)c1,-25.9%,i,-13.0%,-4.9%,?
CCn1ccc(C(=O)NC2CCCN(c3cc(-c4ccc(OC)cc4)[nH]n3)C2)n1 (stereo unspecified),-22.1%,28.2µM*,-6.8%,0.3%,?
SMILES,3T3 cytotox,FLuc inh,GPT2 inh,hNpr1 antagonist,HEK293 tox
Fc1cc(F)cc(Cc2nc3nccc(-c4ccsc4)n3n2)c1,?,i,4.8%,-3.4%,?
Cn1ccc2c(C(=O)NCCc3cnc[nH]3)nc(-c3cnn(Cc4ccccc4)c3)cc21,79.4µM*,i,i,-5.8%[70.6 µM],?
CCN1c2cc(C(=O)Nc3ccc(Cl)c(F)c3)ccc2C(=O)N2CCCCCC21 (stereo unspecified),?,i,i,0.0%,?
Cn1ncc2c(C(=O)NCC(F)F)cc(-c3ccccc3F)nc21,?,·,·,·,-20.0%
COc1ccccc1Nc1ccnc(N2CCCC(C(=O)NC(C)C)C2)n1 (stereo unspecified),44.7µM*,·,i,·,?
CCC(C)NC(=O)c1ccccc1-c1ccc(OC)nn1 (stereo unspecified),-16.3%[138 µM],·,·,·,-11.2%[172 µM]
O=C(c1ccccc1)N1CCC2(CC1)C(=NC1CCCCC1)NC(=O)N2c1cc(F)cc(F)c1,31.6µM*,·,?,·,-9.4%
Cc1ccc(C(=O)N[C@H]2C[C@@H](c3nc(-c4ccc5c(c4)OCO5)no3)N(C)C2)cc1,79.4µM*,i,-9.0%[88.5 µM],-1.1%[70.6 µM],?
C=CCN(C)C(=O)[C@@H]1Cc2c[nH]c3cccc(c23)[C@H](CC(C)C)N1,?,i,-15.8%[88.5 µM],-11.2%[70.6 µM],?
COc1ccc(-c2cc(N3CCC(NC(=O)c4cccc(Cl)c4)C3)n[nH]2)cc1 (stereo unspecified),?,i,-8.9%,-18.3%,?
O=C(Cc1c[nH]c2ncc(-c3cn[nH]c3)cc12)NCc1cccnc1,?,i,2.3%[88.5 µM],-4.0%[70.6 µM],-13.5%[172 µM]
O=C(c1ccc2c(c1)OCO2)N1CCC(Cc2nc(-c3ccccc3)no2)CC1,?,?,1.5%,3.98µM*,10µM*
O=[S+]([O-])(c1cccc(C(F)(F)F)c1)N1CCCN(c2ccnc3ccnn23)CC1,?,·,i,·,44.7µM*
CCn1cc(-c2cc3c(cn2)CN(CCc2ccccc2)CCN3)cn1,?,i,4.5%[88.5 µM],-2.1%[70.6 µM],?
COc1ccc(-c2cnc([C@@H]3COCCN3Cc3ccc(C)cc3)[nH]2)cc1,?,i,1.9%[88.5 µM],-19.8%[70.6 µM],?
Cn1ncc2c(C(=O)Nc3ccccc3Cl)cc(-c3cccc(F)c3)nc21,-12.2%,·,·,·,?
COc1cccc(CN2CCc3c(cc(C(=O)NCc4ccccn4)n3C)C2)c1,?,i,2.6%,1.9%,?
CNC(=O)c1cc(C2CC2)nc2c1c(C1CCCN1C(=O)c1ccccc1Cl)nn2C (stereo unspecified),-24.3%,·,·,·,i
O=C(Nc1cccc(C(F)(F)F)c1)N[C@H]1[C@H](O)[C@@H](N2CCC(Cc3ccccc3)CC2)[C@@H]2OC[C@H]1O2,35.5µM*,i,4.4%,-20.9%,?
